This is a sample that favours compounds with a hit; in the whole collection about 2.2% have one here.
KLF5 inh: suppresses KLF5 promoter-driven expression. DLD-1 KLF5 promoter-luciferase reporter, luminescence. inhibition, % at 5 µM. hit rate 0.23% among 290,000. AID 1700;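 active means inhibition above a per-plate limit of that plate's mean compound inhibition plus 3 SD, cut at about 60% in these data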;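 further: 0% = DMSO wells and 100% = LY294002 at 200 µM; higher means less KLF5 promoter-driven luciferase light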
IEC-6 cytotox: kills IEC-6 intestinal cells in KLF5 counter-screen; hit rate 0.78% among 290,000; AID 1825; inhibition, % at 5 µM; IEC-6 cytotoxicity, luminescence viability; in the data active means inhibition above about 22%;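 further: 0% = plate median of test compound wells and 100% = cytotoxic reference compound wells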
APP transl inh: APP translation inhibition | SH-SY5Y APP 5'UTR-luciferase reporter, luminescence | inhibition, % at 2 µM | hit rate 0.82% among 190,000 | AID 1285;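 active means inhibition above a set limit, derived from the sample mean plus 3 SD, cut at about 45% in these data; inconclusive means one replicate passes the limit while the other fails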
Ba/F3 V617F tox: reduce viability of Ba/F3 cells dependent on JAK2V617F. Ba/F3 EpoR-JAK2V617F viability, ATP luminescence. inhibition, % at 5.6 µM. hit rate 1.1% among 220,000. AID 1446;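 active means inhibition above the campaign mean plus 3 SD over all tested compounds, cut at about 24% in these data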;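 further: cytokine-independent growth of Ba/F3 cells driven by EpoR plus mutant JAK2; 0% = DMSO-treated cells and 100% = JAK inhibitor I control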
BaF3 parental: parental Ba/F3 viability inhibition as JAK2V617F counter-screen; CellTiter-Glo ATP luminescence; inhibition, % at 5.6 µM; hit rate 1.1% among 220,000;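 active means inhibition above a per-campaign cutoff, the mean inhibition of all tested compounds plus 3 SD, cut at about 27% in these data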;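 further: 0% = DMSO wells and 100% = JAK Inhibitor I control wells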
aSyn UTR inh: MLPCN primary screen, SNCA 5' untranslated region. inhibition, % (tested at 7.5 µM). alpha-synuclein 5'UTR reporter, inhibitor activity. hit rate 0.82% among 300,000; in the data active means inhibition above about 60%; inconclusive means no clear call, values can overlap the other calls;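 further: H4 neuroglioblastoma cells stably carrying SNCA 5'UTR luciferase fusion; 0% = DMSO wells and 100% = positive control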
* = called active by the depositor; ? = inconclusive; · = not tested or not shown.

SMILES | KLF5 inh | IEC-6 cytotox | APP transl inh | Ba/F3 V617F tox | BaF3 parental | aSyn UTR inh
Cc1ccc(CSc2nc3ccccc3cc2C=O)cc1 | 6.5 | -2.5 | 94.2* | 2.3 | 2.6 | 93.4*
COC(=O)c1ccc2c(c1)C(C)(C)C(/C=C/c1ccc(O)cc1)=[N+]2C | -11.9 | 3.9 | -9.6 | 7.1 | 29.0* | 119.3*
CCc1ccc(C(=O)COC(=O)CNC(=O)COc2ccccc2)cc1 | -9.4 | -3.8 | 12.3 | -3.3 | 1.6 | -1.0
O=C(NCC1CCCO1)c1ccc(NS(=O)(=O)c2cccs2)cc1 (stereo not given) | -9.4 | -2.6 | · | -0.2 | -7.1 | 4.6
Cn1c(=N)n(CC(=O)c2ccc(F)cc2)c2ccccc21 | 61.1 | 7.9 | · | · | · | 75.7*
CC(C)(C)CN1CCN(CCCc2ccccc2)C(CCO)C1 (stereo not given) | -31.3 | -4.2 | · | · | · | -1.1
COCCCNc1nc(N)c([N+](=O)[O-])c(NC2CCCCC2)n1 | -28.4 | -2.4 | · | · | · | 90.1*
CC(=O)N(Cc1cccnc1)Cc1cc2ccc(C)cc2[nH]c1=O | -13.8 | 2.4 | 9.7 | -2.6 | 95.4* | 3.8
COc1ccc(/C=N/Nc2cc(C)nc(-n3nc(C)cc3C)n2)cc1 | 4.3 | 5.6 | -5.0 | 1.0 | 4.8 | 5.8
Nc1nc(Nc2cccc3ccccc23)nc(C2CCCC2=O)n1 (stereo not given) | 0.5 | -2.2 | -6.4 | 1.9 | 3.0 | -9.9
CCC(C)Nc1nc(N)c([N+](=O)[O-])c(NC2CCCCC2)n1 (stereo not given) | -4.4 | 9.7 | · | · | · | 102.2*
CC[n+]1c(C)cc(C)n1-c1ccccc1 | -20.6 | 4.8 | 5.2 | 63.3* | 64.6* | -5.4
O=[N+]([O-])c1nn(-c2ccccc2)n(O)c1=NC1CCN(Cc2ccccc2)CC1 | -9.8 | 5.8 | 5.5 | 0.8 | 10.9 | 76.4*
CC(=O)C1=C(C)NC(SCC(N)=O)=C(C#N)C1CC(C)C (stereo not given) | -8.7 | 2.6 | -33.3 | -1.9 | 0.2 | 1.2
O=C(c1c(F)cccc1F)N(C1CCCCC1)C1CCCCC1 | -12.0 | 1.4 | · | · | · | -7.8
Nc1ccc(Br)c2cccnc12 | 14.8 | 10.9 | 6.3 | -2.6 | 8.7 | -15.6
O=C(Cc1ccc(Cl)c(Cl)c1)Nc1cccc(S(=O)(=O)N2CCOCC2)c1 | -2.3 | 0.7 | -17.5 | -0.7 | 5.4 | 9.9
Cc1ccc2cc3c(N)c4c(C)ccc(C)c4nc3nc2c1 | -1.6 | 5.5 | 56.1* | 4.8 | 5.3 | -76.9
O=C(CCn1c(=S)oc2ccccc21)NC1CCCCCC1 | -3.0 | -2.2 | · | 0.0 | -4.1 | 5.1
CCOC(=O)C(C)Oc1cccc2c(=O)n(CC(=O)NCc3ccc4c(c3)OCO4)ccc12 (stereo not given) | 17.4 | 18.0 | -5.7 | 59.2* | 42.0* | 65.0*
Cc1cccc(NC(=O)Cn2ccn(-c3ccc4c(c3)OCCO4)c(=O)c2=O)c1 | · | · | · | · | · | 0.9
Cc1ccccc1C(=O)Nc1cccc(NC(=O)Cn2cnc3c(=O)n(C)c(=O)n(C)c32)c1 | 8.4 | -3.9 | 13.4 | 68.1* | 42.3* | 52.1
O=C(Nc1c(C(=O)N2CCOCC2)cnn1-c1ccccc1)c1cccc(F)c1 | -12.4 | -0.2 | · | · | · | 13.0
O=C(CS(=O)c1ccc(C(F)(F)F)cc1[N+](=O)[O-])Oc1ccccc1 (stereo not given) | -18.2 | 15.7 | -2.9 | 53.1* | 47.8* | 16.6
CCCN(CC(=O)Nc1ccccc1C)C(=O)C1CCN(S(=O)(=O)c2ccccc2C(F)(F)F)CC1 | · | · | · | · | · | 2.9
SMILES | KLF5 inh | IEC-6 cytotox | APP transl inh | Ba/F3 V617F tox | BaF3 parental | aSyn UTR inh
Cc1ccnc(NC(=O)c2cc3ccccc3o2)c1 | · | · | · | · | · | 97.0*
COC(=O)C[C@H]1c2ccccc2S(=O)(=O)N1Cc1ccc(OC)cc1 | · | · | · | · | · | 10.4
COc1ccc(CCn2c(N)c(C(=O)NCc3ccco3)c3nc4ccccc4nc32)cc1 | -18.3 | 2.1 | -5.7 | 36.6* | 38.2* | -3.0
Cc1cc(C)c2nc(/N=C(\N)NC(=O)Nc3ccccc3)nc(C)c2c1 | -15.4 | 0.1 | -6.0 | 68.9* | 65.6* | -19.8
CCn1c2c(c(=N)c3c1CCC3)CCCC2 | -14.3 | -0.2 | · | 30.4* | 50.3* | -6.7
CC(C)(C)c1cc[n+](C2=C([O-])c3ccccc3C(=O)/C2=N\S(=O)(=O)c2cccs2)cc1 | -42.4 | -4.1 | · | -2.5 | -4.7 | 68.7*
CCN1CCN(C(=O)c2ccc(-c3nc4ccccc4s3)s2)CC1 | -104.1 | 1.8 | -131.3 | 3.1 | 5.6 | -65.7
CCC(C)NC(=O)CSc1nc2c(sc(=S)n2Cc2ccco2)c(=O)n1-c1ccccc1 (stereo not given) | -8.9 | 3.5 | 67.8* | 4.5 | 4.7 | 7.7

Screening results as filed in PubChem BioAssay.
